Test results published in PubChem BioAssay (NCI).
The panel holds about 83,000 compounds, 20% with a hit somewhere; the sample as a whole holds those more often.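 Values shown are percent growth following 48 h exposure of cells in 96-well plates to a single concentration of compound; below 10 was considered active.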 A number with no mark means an inactive call. Active and inactive are the calls of the source.

Experiments:
Test in all cases: NCI-60 one-dose screen, 48 h (100 = growth as untreated, 0 = no growth, -100 = all killed)
Settings in all cases: 10 µM unless noted
DU-145 prostate = test system: DU-145 prostate
K-562 leukemia = test system: K-562 leukemia
MALME-3M melanoma = test system: MALME-3M melanoma
MDA-MB-231 breast = test system: MDA-MB-231 breast
RXF 393 renal = test system: RXF 393 renal
SF-268 CNS = test system: SF-268 CNS
SF-295 CNS = test system: SF-295 CNS
SF-539 CNS = test system: SF-539 CNS
UACC-257 melanoma = test system: UACC-257 melanoma
M14 melanoma = test system: M14 melanoma
HCT-15 colon = test system: HCT-15 colon
HT29 colon = test system: HT29 colon
SNB-75 CNS = test system: SNB-75 CNS
U251 CNS = test system: U251 CNS
PC-3 prostate = test system: PC-3 prostate
SK-MEL-5 melanoma = test system: SK-MEL-5 melanoma
UACC-62 melanoma = test system: UACC-62 melanoma
LOX IMVI melanoma = test system: LOX IMVI melanoma
SK-MEL-28 melanoma = test system: SK-MEL-28 melanoma
SNB-19 CNS = test system: SNB-19 CNS

Row | Structure (SMILES) | growth (DU-145 prostate) | growth (K-562 leukemia) | growth (MALME-3M melanoma) | growth (MDA-MB-231 breast) | growth (RXF 393 renal) | growth (SF-268 CNS) | growth (SF-295 CNS) | growth (SF-539 CNS) | growth (UACC-257 melanoma) | growth (M14 melanoma) | growth (HCT-15 colon) | growth (HT29 colon) | growth (SNB-75 CNS) | growth (U251 CNS) | growth (PC-3 prostate) | growth (SK-MEL-5 melanoma) | growth (UACC-62 melanoma) | growth (LOX IMVI melanoma) | growth (SK-MEL-28 melanoma) | growth (SNB-19 CNS) [%]
1 | C#C[C@]1(O)CC[C@H]2[C@@H]3CC=C4c5sc(NCc6ccccc6)nc5CC[C@]4(C)[C@H]3CC[C@@]21C | 71% | 1.46% (active) | 43.6% | 48.4% | -36% (active) | 47.5% | -57.6% (active) | -39.9% (active) | -10% (active) | 21.4% | 8.8% (active) | -7.33% (active) | 23.5% | 23.4% | 15.3% | 58.2% | 9.41% (active) | -5.72% (active) | 12.7% | 
2 | CNC(=O)c1cc(N2CCc3cc(NC(=O)Nc4ccc(N5CCOCC5)c(C(F)(F)F)c4)ccc32)ccn1 | 27.2% | 7.92% (active) | 25.8% | 47.6% | -6.79% (active) | 47.8% | -21% (active) | 24.1% | 59.1% | 17% | 5.54% (active) | 28.5% | 38.6% | 29.2% | 7.98% (active) | 12.9% | -29.8% (active) | 12.5% | 49.8% | 
3 | COc1ccc(-c2cnc(NC(=O)CCCCCCNC(=O)C(O)(O)C(F)(F)F)s2)cc1 | -8.16% (active) | 14.4% | 11% | 17% | -48% (active) | 2% (active) | -44.2% (active) | 12% | 18.3% | 14.4% | 4.2% (active) | 0.86% (active) | 36.8% | -46.4% (active) | 17.8% | -62.2% (active) | -31.8% (active) | -89.5% (active) | 8.09% (active) | 
4 | O=C(CSc1cc[n+](CCCCO)c2ccccc12)n1ccc2ccccc21 | 110% | 98.2% | 99.7% | 88.2% | 107% | 109% | 99.7% | 99.2% | 95.2% | 96.6% | 104% | 103% | 96.1% | 96.3% | 97.6% | 98.7% | 93.5% | 103% | 110% | 
5 | C#Cc1cc(OC)c(C(=O)Nc2ccc(F)cc2C(=O)Nc2cccc(S(=O)(=O)C(F)(F)F)c2)cn1 | 46.8% | 5.65% (active) | -33.4% (active) | -24.4% (active) | -1.43% (active) | -38.1% (active) | -83.2% (active) | -87.1% (active) | 55.7% | 16.7% | -8.48% (active) | -30.3% (active) | -80.4% (active) | 0.45% (active) | 4.89% (active) |  | 18.8% | -82.1% (active) | 50% | 17.6
6 | COc1ccc(C(C)=C(c2ccc(OCCN(C)C)cc2)c2ccc(OCCN(C)C)cc2)cc1 | 20% | -67.4% (active) | -74.4% (active) | -52.2% (active) | -79.1% (active) | -12% (active) | -70.2% (active) | -79.4% (active) | -70.4% (active) | -85.8% (active) | -46.1% (active) | -53.5% (active) | 3.78% (active) | -64.1% (active) | 1.05% (active) | -82.6% (active) | -66.3% (active) | -79.9% (active) | -88.4% (active) | 
7 | Cc1ccc(-c2nc(SCC(=O)c3ccccc3)nc(Nc3ccc(S(N)(=O)=O)cc3)c2C#N)cc1 | 60.7% | 70.1% | 33.6% | 33% | 51.7% | 76.7% | 36.7% | 18.3% | 97.4% | 36.7% | 72.1% | 92.3% | 80% | 47.4% | 92.6% | 75.5% | 80.3% | 15.4% | 81.1% | 
8 | CC[C@]12CC(C(=O)OC)=C3Nc4ccccc4[C@@]34CCN(C14)[C@@H]1c3cc4c(cc3O[C@@H]1[C@H]2O)NC1=C(C(=O)OC)C[C@@]2(CC)C3N(CC[C@@]143)C[C@H]1O[C@H]12 (some centres not stated) | 41.9% | 6.04% (active) | 5.67% (active) | 22.2% | -17.9% (active) | 29.4% | 9.12% (active) | 15.5% | 24.8% | 17.6% | 3.59% (active) | 12.2% | -4.96% (active) | 19.2% | 10.1% | -75.7% (active) | 8.9% (active) | -64.6% (active) | 20.7% | 
